The values below come from PubChem BioAssay (EPA / NIEHS).

Assay [1] addresses Transcription factor E2F1 (Homo sapiens) (UniProt Q01094). As to the kind of experiment: ATG_E2F_CIS: Attagene CIS-FACTORIAL HepG2 Assay for human E2F Transcription Factor 1 (AID 2282935). Particulars: HepG2 Attagene cis-reporter, E2F reporter RNA transcripts; actives raise or lower the signal. A digest of the protocol: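 In this cis-factorial format, endogenous factor activity drives transfected reporters in HepG2; transcripts collected at 24 h are quantified by fluorescence after RT-PCR and capillary separation.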

A short description of assay [2]: ATG_M_61_CIS: Attagene CIS-FACTORIAL HepG2 Assay for M61 Transcription Factor (Internal Marker) (AID 2282937). Particulars: HepG2 Attagene CIS-FACTORIAL M61 internal marker reporter; actives raise or lower the signal. A digest of the protocol: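 Fluorescence from labelled cDNA fragments, separated by capillary electrophoresis, quantifies reporter induction. HepG2 cells bearing transiently transfected cis-promoter MRTUs were incubated with test chemical for 24 h; DMSO defined baseline for gain/loss fitting.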

A short description of assay [3]: ATG_M_19_CIS: Attagene CIS-FACTORIAL HepG2 Assay for M19 Transcription Factor (Internal Marker) (AID 2282939). The following applies: HepG2 Attagene CIS-FACTORIAL M19 internal marker reporter; actives raise or lower the signal. A digest of the protocol: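 Readout: fluorescent reporter-transcript fragments by capillary electrophoresis after RT-PCR. Human HepG2 liver cells carried transfected MRTU constructs reporting endogenous transcription-factor activity; exposure 24 h. Gain or loss of signal fitted relative to DMSO.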

Assay [4] in a line: ATG_ERE_CIS: Attagene CIS-FACTORIAL HepG2 Assay for Estrogen Response Element (ERE) (AID 2282940). Particulars: HepG2 ERE cis-reporter, Attagene RNA transcript; actives raise or lower the signal. A digest of the protocol:
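Readout: reporter mRNA induction by RT-PCR, FAM-labelled primer extension, HpaI digestion and capillary electrophoresis, 24 h after dosing transfected HepG2 cells. Endogenous transcription factors act on cis-element-regulated reporters. Gain or loss fitted against DMSO.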

Assay [5] can be described thus: ATG_Ets_CIS: Attagene CIS-FACTORIAL HepG2 Assay for human Erythroblast Transformation Specific (ETS) (AID 2282941). Particulars: HepG2 ETS cis-reporter transcription, actives raise or lower the signal. In short, it runs like this: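 Cis-regulated reporter mRNA induction in HepG2 (transient transfection), 24 h exposure, RT-PCR plus capillary electrophoresis detection; DMSO serves as negative control and baseline.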

Assay [6] deals with Hepatocyte nuclear factor 3-beta (Homo sapiens) (UniProt Q9Y261). As to the kind of experiment: ATG_FoxA2_CIS: Attagene CIS-FACTORIAL HepG2 Assay for human Forkhead box A2 (FOXA2) (AID 2282942). Particulars: HepG2 cis-reporter transcription factor activity, 24 h; actives raise or lower the signal. In short, it runs like this:
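In transiently transfected human HepG2 cells, promoter-driven reporter mRNA levels after 24 h chemical exposure are determined via RT-PCR with capillary electrophoresis. DMSO serves as baseline for bidirectional fitting.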

The nature of assay [7]: ATG_FoxO_CIS: Attagene CIS-FACTORIAL HepG2 Assay for human Forkhead box O (FoxO) (AID 2282943). Particulars: HepG2 Attagene cis-reporter, FoxO element, mRNA; actives raise or lower the signal. A digest of the protocol:
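24 h chemical exposure, HepG2 with transient cis-MRTU transfection. RNA extraction, oligo(dT) RT, reporter-specific PCR, primer-extension labelling, HpaI digestion, CE fragment analysis; bidirectional fit, DMSO baseline.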

Assay [8] can be described thus: ATG_GATA_CIS: Attagene CIS-FACTORIAL HepG2 Assay for human GATA Binding Protein (AID 2282944). Particulars: HepG2 GATA cis-element reporter, Attagene multiplex mRNA; actives raise or lower the signal. In short, it runs like this: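 Read-out: fluorescent reporter mRNA fragments resolved by capillary electrophoresis after RT-PCR. Human liver HepG2 cells carried transiently transfected cis-regulated reporter constructs; chemicals incubated 24 h; gain or loss of signal fitted relative to DMSO.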

Assay [9] in a line: ATG_E_Box_CIS: Attagene CIS-FACTORIAL HepG2 Assay for human Enhancer Box (E-box) (AID 2282936). The following applies: HepG2 E-box cis-reporter transcription, actives raise or lower the signal. A digest of the protocol: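 Measured 24 h post-dosing in HepG2 cells transfected with multiple cis-regulated reporter units, signal being reporter mRNA induction detected by fluorescent RT-PCR with capillary electrophoresis; gain or loss fitted against DMSO.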

The nature of assay [10]: ATG_EGR_CIS: Attagene CIS-FACTORIAL HepG2 Assay for human Early Growth Response 1 (EGR1) (AID 2282938). The following applies: HepG2 Attagene CIS-FACTORIAL EGR reporter mRNA; actives raise or lower the signal. A digest of the protocol:
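Cell-based multiplex transcription assay: HepG2 carrying transfected cis-element reporter units, 24 h chemical treatment. Fluorescence from capillary electrophoresis of RT-PCR products gives mRNA levels; fitting is bidirectional relative to DMSO.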

The structures appear in SMILES notation. The source holds several records for some structures; these can differ, active in one and inactive in another. Activity calls are given as the source filed them. Rule for the calls: active = hit-call score of the fitted dose curve at least 0.9, where 1 is the maximum; inactive = score below 0.9.

Chain of Hepatocyte nuclear factor 3-beta (Homo sapiens) (Q9Y261 whole entry, looked up): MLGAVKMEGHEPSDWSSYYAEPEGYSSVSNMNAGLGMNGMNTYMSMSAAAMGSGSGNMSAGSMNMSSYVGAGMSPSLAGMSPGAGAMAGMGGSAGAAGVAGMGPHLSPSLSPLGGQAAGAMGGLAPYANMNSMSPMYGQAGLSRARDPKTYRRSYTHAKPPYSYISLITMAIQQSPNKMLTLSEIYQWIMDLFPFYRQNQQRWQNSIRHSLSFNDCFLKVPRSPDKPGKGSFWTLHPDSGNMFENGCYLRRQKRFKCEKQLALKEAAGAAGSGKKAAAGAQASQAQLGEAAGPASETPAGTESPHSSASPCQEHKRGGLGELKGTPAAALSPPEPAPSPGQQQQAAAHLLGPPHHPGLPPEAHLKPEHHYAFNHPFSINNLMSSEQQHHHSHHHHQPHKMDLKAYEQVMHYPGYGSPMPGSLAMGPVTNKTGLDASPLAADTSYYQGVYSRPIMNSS
Chain of Transcription factor E2F1 (Homo sapiens) (Q01094 whole entry, looked up): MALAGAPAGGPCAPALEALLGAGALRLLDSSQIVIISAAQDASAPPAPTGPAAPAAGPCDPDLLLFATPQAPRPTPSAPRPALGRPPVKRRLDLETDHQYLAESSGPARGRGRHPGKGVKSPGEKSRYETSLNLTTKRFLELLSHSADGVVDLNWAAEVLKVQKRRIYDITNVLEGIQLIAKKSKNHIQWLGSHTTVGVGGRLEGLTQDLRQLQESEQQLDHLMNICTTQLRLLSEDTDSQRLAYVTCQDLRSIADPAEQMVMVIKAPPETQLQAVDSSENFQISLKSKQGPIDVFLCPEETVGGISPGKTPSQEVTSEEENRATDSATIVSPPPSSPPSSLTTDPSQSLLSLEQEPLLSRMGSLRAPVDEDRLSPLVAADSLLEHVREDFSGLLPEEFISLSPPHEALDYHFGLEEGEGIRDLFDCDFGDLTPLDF

`Nc1ccc(Oc2cccc(Oc3ccc(N)cc3)c2)cc1`: the concentration at half-maximal activity (AC50) in [1] is 33.4 µM (active); in [3], 51.5 µM (active); in assay [5], 112 µM (active); in assay [7] it was 163 µM (active); in assay [8], 135 µM (active). Besides, the result in assay [2], in assay [4] and in assay [6] was inactive.
Consider `CCc1c(Br)c(Br)c(Br)c(Br)c1Br`, for which the result in assay [1], in assay [2], in assay [3], in assay [4], in [5] and in [7] was inactive. In addition, the result in assay [8] was inactive.
As for `CCCCCCC(C)OC(=O)CCCCC(=O)OC(C)CCCCCC` (stereo unspecified), the result in [9], in [2], in [10], in [3], in assay [4] and in assay [5] was inactive. The compound was called inactive in assay [6] and in [8].
Take `CC(C)OC(=O)c1ccccc1C(=O)OC(C)C`: the outcome in [1], in assay [2], in [10], in [3], in [5] and in assay [8] was inactive. For the same compound, the concentration at half-maximal activity (AC50) in assay [4] was 27.7 µM (active).
With `CCN(Cc1cccc(S(=O)(=O)O)c1)c1ccc(C(=C2C=CC(=[N+](CC)Cc3cccc(S(=O)(=O)O)c3)C=C2)c2ccc(O)cc2S(=O)(=O)[O-])cc1`, the outcome in assay [1], in [2], in [3], in assay [5], in [6] and in assay [7] was inactive. Further, the outcome in assay [8] was inactive. Besides, the AC50 in assay [4] is 16.8 µM (active).
`O=C(O)C(F)(F)C(F)(F)C(F)(F)C(F)(F)C(F)(F)C(F)(F)C(F)(F)C(F)(F)C(F)(F)C(F)(F)C(F)(F)C(F)(F)F`: the outcome in [1], in assay [2], in [10], in assay [3], in [4] and in assay [5] was inactive. Further, the result in [7] and in assay [8] was inactive.
On to `FC(F)(F)C(F)(F)CNCC(F)(F)C(F)(F)F`, for which the call in assay [1], in assay [2], in assay [3], in assay [4], in [5] and in [6] was inactive. Also, the outcome in assay [7] and in assay [8] was inactive.
On to `Cc1cccc(N(C)C)c1`, for which the compound was classed as inactive in assay [1], in [2], in assay [10], in assay [3], in [4] and in assay [5]. The result in [6], in assay [7] and in assay [8] was inactive.
`O=C(O)C(F)(F)C(F)(F)C(F)F`: the outcome in assay [9], in [2], in [10], in assay [3], in assay [4] and in assay [5] was inactive. In addition, the result in assay [6] and in assay [8] was inactive.
As to `FC(F)(I)C(F)(F)C(F)(F)C(F)(F)I`, the compound was classed as inactive in [1], in [2], in [3], in [5], in assay [6] and in assay [7]. Further, in assay [8], the compound was called inactive. Also, the half-maximal activity concentration (AC50) in assay [4] was 0.291 µM (active).
In the case of `CC(=O)Nc1ccc(N=Nc2cc(C)ccc2O)cc1`, the result in assay [1], in assay [2], in assay [10], in assay [3], in assay [4] and in [5] was inactive. The call in assay [6], in assay [7] and in assay [8] was inactive.
For `C=C(C)C(=O)OCC(F)(F)C(F)(F)C(F)(F)F`, the call in assay [1], in assay [2], in [10], in assay [3], in [4] and in assay [5] was inactive. In addition, the result in [6], in assay [7] and in assay [8] was inactive. Besides, the AC50 in assay [4] was 30.8 µM (active).
Take `CC(C)=CCCC(C)CCOC(=O)C(C)C` (stereo unspecified): the call in [1], in [2], in assay [10], in [3], in assay [4] and in [5] was inactive. Besides, the result in assay [7] and in [8] was inactive.
`OCC(F)(F)C(F)(F)C(F)(F)C(F)(F)C(F)(F)C(F)(F)F`: the concentration at half-maximal activity (AC50) in [1] was 234 µM (active); in assay [10], 248 µM (active); in [5] it was 236 µM (active). Further, the compound was classed as inactive in assay [2], in assay [3], in [4], in [6], in assay [7] and in [8].
For the compound `c1ccc(B(c2ccccc2)c2ccccc2)cc1`, the values for the half-maximal activity concentration (AC50) in [9] and in assay [4] were 160 µM (active) and 9.96 µM (active), respectively. The outcome in [2], in [10], in [3], in assay [5], in assay [6] and in [7] was inactive. Besides, the call in assay [8] was inactive.
With `O=P(O)(O)OCCC(F)(F)C(F)(F)C(F)(F)C(F)(F)C(F)(F)C(F)(F)F`, the compound was called inactive in assay [1], in assay [2], in assay [3], in assay [5] and in assay [8]. Further, in [4], the AC50 was 18.3 µM (active).
Turning to `Cc1ccc(S(=O)(=O)OCC(F)(F)C(F)(F)C(F)(F)C(F)(F)C(F)(F)C(F)F)cc1`, the outcome in assay [1], in assay [2], in assay [10], in assay [3], in assay [4] and in assay [5] was inactive. In addition, the result in [6], in [7] and in assay [8] was inactive.
As for `CN(C)Cc1ccccc1O`, the compound was classed as inactive in assay [1], in assay [9], in assay [2], in assay [3], in [4] and in [5]. The compound was classed as inactive in assay [7] and in assay [8].
Take `OCC(F)(F)C(F)(F)C(F)(F)C(F)(F)C(F)(F)C(F)F`: the compound was classed as inactive in [1], in assay [9], in assay [2], in [3], in assay [5] and in [7]. Also, in assay [8], the result was inactive. Moreover, the concentration at half-maximal activity (AC50) in assay [4] is 6.1 µM (active).
In the case of `CCCCCCCCCCCCCCCC[N+](C)(C)Cc1ccccc1`, the compound was called inactive in assay [1], in [2], in assay [3], in assay [4], in [5] and in assay [6]. In addition, the compound was classed as inactive in assay [7] and in assay [8].
For the compound `O=C(O)C=C(C(F)(F)F)C(F)(F)F`, the result in assay [9], in [2], in assay [3], in assay [4], in assay [5] and in assay [7] was inactive. Moreover, the compound was called inactive in assay [8].
As to `CCCCCCOC(=O)c1ccccc1`, the result in assay [9], in assay [2], in assay [3], in assay [4], in [5] and in assay [7] was inactive. Moreover, the compound was called inactive in [8].
For `CCc1ccc(C(c2ccc(CC)cc2)C(Cl)Cl)cc1`, the outcome in assay [9], in assay [2], in assay [10], in assay [3], in assay [5] and in [7] was inactive. For the same compound, the compound was classed as inactive in assay [8]. Further, the AC50 in [4] was 40.1 µM (active).
As for `CC(CCl)OP(=O)(OC(C)CCl)OC(C)CCl` (stereo unspecified), the result in [2], in assay [3], in assay [4], in assay [5], in [6] and in assay [8] was inactive.
On to `CO[Si](OC)(c1ccccc1)c1ccccc1`, for which the result in [2], in assay [10], in assay [3], in assay [5], in assay [6] and in [7] was inactive. For the same compound, the call in assay [8] was inactive. Moreover, in assay [4], the AC50 is 72.8 µM (active).
On to `CC(C)c1ccccc1N`, for which the result in [9], in [2], in assay [10], in assay [3], in assay [4] and in [5] was inactive. The outcome in assay [8] was inactive.
